Screening data deposited in PubChem by National Center for Advancing Translational Sciences (NCATS).
WRN helicase inh-1 = qHTS for Inhibitors of WRN Helicase; Bifunctional 3'-5' exonuclease/ATP-dependent helicase WRN (Homo sapiens), Q14191; AID 651768, 2012; Potency, µM (titrated, usually from 114 µM), without a hit: at the top dose activity change, negative = inhibition, actives largely listed as inhibitors; 360,000 tested, 0.46% active; WRN helicase unwinding, fluorescent forked duplex, kinetic; also: potency is read from the fitted curve at half-maximal effect; % is scaled to controls: 0 for no effect and ±100 for the full control effect; nearly all actives have a fitted effect of over 55% in size
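Fluorescence dequenching readout, ex 525 nm/em 598 nm, kinetic mode: forked duplex DNA (100 nM final) with adjacent fluorophore and quencher unwound by WRN (20 nM final) with 2 mM ATP. Compound preincubation 15 min, room temperature.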
POLB inh = qHTS Assay for Inhibitors of DNA Polymerase Beta. AID 485314, 2010. Pol beta primer extension/strand displacement, fluorescence kinetic. Potency, µM (titrated, usually from 114 µM), for the others: at the highest dose activity change, negative = inhibition, actives largely listed as inhibitors. 340,000 tested, 1.3% active; also: potency is read from the fitted curve at half-maximal effect; % is scaled to controls: 0 for no effect and ±100 for the full control effect
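Human Pol beta at 10 nM; strand-displacement substrate 50 nM final. Compound exposure 15 min at room temperature before start, reaction 10 min at room temperature.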
Pol eta inh-1 = qHTS for Inhibitors of Polymerase Eta; recombinant Pol eta, fluorescent DNA replication assay; Potency, µM (series often up to 114 µM), without a hit: at the highest dose activity change, negative = inhibition, actives largely listed as inhibitors; 390,000 tested, 1.2% active; AID 588591, 2011; also: potency is read from the fitted curve at half-maximal effect; % is scaled to controls: 0 for no effect and ±100 for the full control effect
Target sequence (Q9Y253 whole entry, looked up): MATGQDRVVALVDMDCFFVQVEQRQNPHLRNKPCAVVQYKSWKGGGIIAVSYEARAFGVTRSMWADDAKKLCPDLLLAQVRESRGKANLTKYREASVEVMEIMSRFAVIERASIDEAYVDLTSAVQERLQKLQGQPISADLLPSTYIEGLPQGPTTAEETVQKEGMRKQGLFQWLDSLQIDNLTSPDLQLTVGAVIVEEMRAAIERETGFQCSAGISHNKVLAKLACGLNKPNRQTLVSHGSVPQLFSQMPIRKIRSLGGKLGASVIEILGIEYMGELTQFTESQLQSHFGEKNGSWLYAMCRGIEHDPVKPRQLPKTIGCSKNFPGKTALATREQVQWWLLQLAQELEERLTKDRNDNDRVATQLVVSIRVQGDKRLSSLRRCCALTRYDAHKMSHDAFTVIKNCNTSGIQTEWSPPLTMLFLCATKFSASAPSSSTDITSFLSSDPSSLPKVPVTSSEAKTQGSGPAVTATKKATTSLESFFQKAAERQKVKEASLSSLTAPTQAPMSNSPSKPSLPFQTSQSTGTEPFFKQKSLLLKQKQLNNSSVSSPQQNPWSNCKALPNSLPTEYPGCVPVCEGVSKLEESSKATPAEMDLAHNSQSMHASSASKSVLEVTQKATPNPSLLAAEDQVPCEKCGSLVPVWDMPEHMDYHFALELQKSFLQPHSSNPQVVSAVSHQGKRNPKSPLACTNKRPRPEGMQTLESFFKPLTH
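Pol eta (10 nM) was preincubated with compounds for 15 min at room temperature, after which fluorescent replication substrate (50 nM final) was added to start the reaction. Fluorescence was read kinetically at 0 and 10 min.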
FEN1 inh-1 = qHTS Assay for the Inhibitors of Human Flap endonuclease 1 (FEN1); P39748; Recombinant FEN1 flap cleavage, fluorescence, 15 min; Potency, µM (top dose mostly 114 µM), without a hit: at the top dose activity change, negative = inhibition, hits mostly inhibitors; 390,000 tested, 0.35% active; AID 588795, 2011; also: potency is read from the fitted curve at half-maximal effect; % is scaled to controls: 0 for no effect and ±100 for the full control effect; nearly all actives have a fitted effect of over 65% in size
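With each library titrated from low to high concentration, compounds met 10 nM FEN1 for 15 min at room temperature before 50 nM substrate was added; readings at 0 and 15 min fed four-parameter Hill curve fits.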
POLI inh = qHTS for Inhibitors of Polymerase Iota; DNA polymerase iota (Homo sapiens), Q9UNA4; Potency, µM (highest dose often 115 µM), for inactives: top-dose activity, negative = inhibition, hits mostly inhibitors; AID 588590, 2011; 390,000 tested, 1% active; Pol iota fluorescent replication assay, 10 min; also: potency is read from the fitted curve at half-maximal effect
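Pol iota at 10 nM preincubated 15 min with compounds at room temperature; reaction started with fluorescent substrate, 50 nM final. Fluorescence read kinetically at 0 and 10 min; buffer-only wells as negative control.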
Pol kappa inh-1 = qHTS for Inhibitors of Polymerase Kappa; DNA polymerase kappa (Homo sapiens), Q9UBT6; 400,000 tested, 0.53% active; Potency, µM (titrated, usually from 107 µM), inactives show at the top dose activity, negative = inhibition, most hits filed as inhibitors; purified Pol kappa, fluorescent DNA synthesis assay, 10 min; also: potency is read from the fitted curve at half-maximal effect; % is scaled to controls: 0 for no effect and ±100 for the full control effect
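First, compounds were pin-transferred onto 10 nM Pol kappa. After 15 min at room temperature, substrate was added to 50 nM final. Fluorescence was then measured kinetically at 0 and 10 min.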
BAZ2B confirm = qHTS Assay for Inhibitors of BAZ2B: Hit Validation | shares compounds with Pol kappa inh-1 | AlphaScreen BAZ2B / biotin-H3K14Ac peptide displacement | Potency, µM, most hits filed as inhibitors | 25 tested, 100% active; calls by dose curve
AlphaScreen ctr = qHTS Assay for Inhibitors of BAZ2B: Hit Validation in AlphaScreen Counterscreen | Potency, µM (highest dose often 57.1 µM), without a hit: at the top dose activity change, negative = inhibition, most hits filed as inhibitors | shares compounds with Pol kappa inh-1 | AlphaScreen biotin-His6 peptide bead counterscreen, signal decrease | AID 588859, 2011 | 25 tested, under 10 active;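 active = clear concentration-dependent signal drop in the bead assay lacking the target, so a primary-screen artifact; inconclusive = weak, partial or single-dose response; inactive = no response, so a real primary hit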
PGK validate = qHTS for inhibitors of Phosphogylcerate Kinase: Hit Validation Screen. shares compounds with Pol kappa inh-1. TbPGK coupled GAPDH assay, Kinase-Glo luminescence. Potency, µM (doses to about 57.5 µM), without a hit: top-dose activity change, negative = inhibition, most hits filed as inhibitors. 500 tested, 79% active; also: potency is read from the fitted curve at half-maximal effect; % is scaled to controls: 0 for no effect and ±100 for the full control effect; nearly all actives have a fitted effect of over 65% in size
Pol iota confirm = qHTS for Inhibitors of Polymerase Iota: Confirmatory Assay for Cherry-picked Compounds; shares compounds with Pol kappa inh-1; Pol iota primer extension, TAMRA/BHQ fluorescence; Potency, µM, actives largely listed as inhibitors; 1,500 tested, 77% active; AID 720496, 2013; also: potency is read from the fitted curve at half-maximal effect
Pol kappa inh-2 = qHTS for Inhibitors of Polymerase Kappa: Confirmatory Assay for Cherry-picked Compounds | shares compounds with Pol eta inh-1 | purified Pol-kappa, fluorescent strand-displacement substrate | Potency, µM, actives largely listed as inhibitors | 920 tested, 76% active | AID 720501, 2013; also: potency is read from the fitted curve at half-maximal effect
Pol eta inh-2 = qHTS for Inhibitors of Polymerase Eta: Confirmatory Assay for Cherry-picked Compounds. Pol eta primer extension, TAMRA/BHQ fluorescence, 10 min. 2,600 tested, 64% active. shares compounds with Pol eta inh-1. Potency, µM, most hits filed as inhibitors; also: potency is read from the fitted curve at half-maximal effect
FEN1 inh-2 = qHTS Assay for the Inhibitors of FEN1: Confirmatory Assay for Cherry-picked Compounds; shares compounds with FEN1 inh-1; FEN1 flap cleavage, TAMRA/BHQ2 fluorogenic DNA substrate; Potency, µM, most hits filed as inhibitors; 880 tested, 79% active; AID 720498, 2013; also: potency is read from the fitted curve at half-maximal effect; nearly all actives have a fitted effect of over 60% in size
WRN helicase inh-2 = qHTS for Inhibitors of WRN Helicase: Confirmatory Assay for Cherry-picked Compounds; shares compounds with WRN helicase inh-1; WRN helicase DNA unwinding, fluorescence kinetic; Potency, µM (top dose mostly 57.1 µM), for the others: at the highest dose activity, negative = inhibition, actives largely listed as inhibitors; 610 tested, 63% active; also: potency is read from the fitted curve at half-maximal effect; nearly all actives have a fitted effect of over 65% in size
TO DNA binding = qHTS for Inhibitors of WRN Helicase: Thiazole Orange DNA Binding Counterscreen | thiazole orange DNA binding displacement, fluorescence | AID 720499, 2013 | 610 tested, 10% active | Potency, µM (doses to about 57.1 µM), without a hit: top-dose activity change, negative = inhibition, actives largely listed as inhibitors | shares compounds with WRN helicase inh-1;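 also: drop in dye fluorescence marks compound binding to DNA; potency is read from the fitted curve at half-maximal effect; % is scaled to controls: 0 for no effect and ±100 for the full control effect; nearly all actives have a fitted effect of over 60% in size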
BLM helicase inh = qHTS for Inhibitors of WRN Helicase: BLM Helicase Counterscreen for WRN Inhibitors; shares compounds with WRN helicase inh-1; AID 720503, 2013; Recombinant BLM helicase DNA unwinding, red fluorescence; Potency, µM (top dose mostly 57.1 µM), for inactives: at the highest dose activity change, negative = inhibition, most hits filed as inhibitors; 610 tested, 60% active; also: potency is read from the fitted curve at half-maximal effect; nearly all actives have a fitted effect of over 60% in size
* = called active by the depositor; [ ] = remark or other dose. Rows were chosen to be rich in hits. Some 2.4% of all compounds tested hit in one or more screens of this group. Unless noted, calls follow the shape of the dose curve; as a rule, active = well fitted curve in the direction sought with a large enough effect; inconclusive = small, poorly fitted or top-dose-only effect, or another doubt; inactive = no such curve, though single readings can be large; an effect the other way counts as inactive or inconclusive.

Screening CCc1ccc(NC(=O)CCNC(=O)N2C[C@H]3C[C@@H](C2)c2cccc(=O)n2C3)cc1 returned WRN helicase inh-1 -3.7%, POLB inh 15.7%, Pol eta inh-1 -8.3%, FEN1 inh-1 24.4%, POLI inh -6.6% and Pol kappa inh-1 8.4%.
`Cc1cc(C)cc(N2C(=O)NC(=O)/C(=C\c3cccn3-c3ccccc3)C2=O)c1` gave WRN helicase inh-1 inconclusive, POLB inh -2.7%, Pol eta inh-1 -5.0%, FEN1 inh-1 4.3%, POLI inh inconclusive and Pol kappa inh-1 -16.5%.
Screening CCN(CC(=O)Nc1c(F)cccc1F)C(=O)/C=C/c1ccc2ccccc2n1 returned WRN helicase inh-1 22.4µM*, Pol eta inh-1 1.12µM*, FEN1 inh-1 50.1µM*, POLI inh 4.47µM*, Pol kappa inh-1 8.91µM*, BAZ2B confirm 14.1*, AlphaScreen ctr inconclusive, Pol iota confirm 9.47*, Pol eta inh-2 19*, FEN1 inh-2 75.7*, WRN helicase inh-2 19.2µM*, TO DNA binding inconclusive and BLM helicase inh 3.83µM*.
O=C1NC(=O)N(CCc2ccc(F)cc2)C(=O)/C1=C/c1ccco1 was read as WRN helicase inh-1 35.5µM*, POLB inh 3.16µM*, Pol eta inh-1 20µM*, FEN1 inh-1 inconclusive, POLI inh 12.6µM*, Pol kappa inh-1 inconclusive, PGK validate 8.19µM*, Pol iota confirm 67*, Pol eta inh-2 47.8* and FEN1 inh-2 75.7*.
For CCN1C(=O)C(=C/C=C/c2ccco2)C(=O)N(CC)C1=S the results were WRN helicase inh-1 28.2µM*, POLB inh 14.1µM*, Pol eta inh-1 3.55µM*, FEN1 inh-1 22.4µM*, POLI inh inconclusive, Pol kappa inh-1 inconclusive, PGK validate 29.1µM*, Pol iota confirm 16.8*, Pol kappa inh-2 7.52*, Pol eta inh-2 7.57*, WRN helicase inh-2 21.5µM*, TO DNA binding 98.4% and BLM helicase inh 19.2µM*.
CC(C)(C)NC[C@@H](O)COc1cccc2[nH]c(C#N)cc12 was read as Pol kappa inh-1 -11.3%[19.4 µM].
CC(C)N1C(=O)/C(=C/C=C/c2ccco2)C(=O)N(Cc2ccco2)C1=O was read as WRN helicase inh-1 35.5µM*, POLB inh 22.4µM*, Pol eta inh-1 2.51µM*, FEN1 inh-1 56.2µM*, POLI inh inconclusive, Pol kappa inh-1 22.4µM*, Pol iota confirm 18.9*, Pol eta inh-2 9.53*, WRN helicase inh-2 17.1µM*, TO DNA binding -2.4% and BLM helicase inh 8.57µM*.
CN1CC[C@]2(C)c3cc(O)ccc3N(C)[C@@H]12 was read as Pol kappa inh-1 -3.1%[12 µM].
For O=C1NC(=S)NC(=O)C1=Cc1cccn1-c1ccc(O)cc1 the results were WRN helicase inh-1 44.7µM*, POLB inh 25.1µM*, Pol eta inh-1 3.55µM*, FEN1 inh-1 35.5µM*, POLI inh 2.24µM*, Pol kappa inh-1 17.8µM*, PGK validate 16.3µM*, Pol iota confirm 7.52*, Pol eta inh-2 6.01* and FEN1 inh-2 75.7*.
